Screens deposited in PubChem BioAssay by several laboratories.
TROY NFkB inh – blocks TROY-dependent signaling in reporter cells | Q293 LMP1-TROYcd NF-kB luciferase reporter, 4 h | inhibition, % at 10 µM | 360,000 tested, 0.98% active;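 active means compounds whose plate-normalised and pattern-corrected inhibition of the luciferase reporter signal at the single screening dose is 50% or more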
EWS-Fli inh – EWS/Fli transcriptional activity inhibition; inhibition, % at 12.6 µM; A673 NR0B1-luciferase reporter, viability-normalised; 350,000 tested, 0.67% active; AID 651661;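 active means mean inhibition of at least 50% after viability correction, with every replicate also passing that limit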;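 further: firefly luciferase signal divided by Alamar Blue viability fluorescence both relative to DMSO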
PAX8 inh HTS – lowers PAX8-driven luciferase in RMG-I cells; RMG-I TPO-luciferase reporter, SteadyGlo, 24 h; inhibition, % at 12.6 µM; 360,000 tested, 1.2% active;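 active means mean replicate inhibition at least 60% with every replicate also reaching 60%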;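 further: luciferase light reporting Pax8 driven TPO promoter activity; plate controls were median of neutral control wells for no effect and mitoxantrone controls for full effect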
TWEAK Fn14 block – blocks TWEAK-Fn14 interaction in a reporter cell assay; TWEAK-stimulated Fn14 reporter cells, luciferase luminescence, 8 h; inhibition, % at 10 µM; 360,000 tested, 2% active; in the data active means inhibition above about 50%
LGR2 antag – Drosophila LGR2 receptor signaling inhibition | 380,000 tested, 0.35% active | HEK293 LGR2, CRE-luciferase, bursicon-stimulated, 4 h | AID 720647 | inhibition, % at 9.99 µM;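 active means drop in luminescence signal, shown as inhibition above about 50% in the replicate tests, limit read from the data, passing the limit was not always enough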;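 further: agonist challenge used bursicon conditioned medium at about half maximal strength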
* hit, by the source's call. Only some compounds are listed: those with a hit (about 2.8% of all), similar ones and a draw of the others.

Results for C[C@H](CO)N1C[C@H](C)[C@@H](CN(C)C(=O)c2ccc3c(c2)OCO3)Oc2ncc(C#CCN(C)C)cc2C1=O ?
EWS-Fli inh: 0; LGR2 antag: 4

Results for CCC(=O)N[C@@H]1CC[C@@H](CC(=O)NCc2ccccc2F)O[C@@H]1CO ?
EWS-Fli inh: -2; PAX8 inh HTS: 1; LGR2 antag: 0

Results for CC(C)CC#Cc1ccc2c(c1)O[C@@H](CN(C)C(=O)c1cccnc1)[C@@H](C)CN([C@@H](C)CO)S2(=O)=O ?
EWS-Fli inh: 9; LGR2 antag: -16

What do the screens show for `C[C@H](CO)N1C[C@H](C)[C@H](CN(C)C(=O)Nc2ccc3c(c2)OCO3)Oc2ccc(NS(=O)(=O)c3cn(C)cn3)cc2C1=O`?
EWS-Fli inh: -30; LGR2 antag: 10

What do the screens show for `O=C(O)c1ccc(NC2=C/C(=N/S(=O)(=O)c3cccs3)c3ccccc3C2=O)cc1`?
TROY NFkB inh: 60*; EWS-Fli inh: 0; PAX8 inh HTS: 36; TWEAK Fn14 block: 98*; LGR2 antag: inconclusive

What do the screens show for `Cc1ccccc1N=C1SC(CC(=O)Nc2ccc3ccccc3c2)C(=O)N1Cc1ccccn1` (stereo unspecified)?
TROY NFkB inh: 27; PAX8 inh HTS: 26; TWEAK Fn14 block: 72*; LGR2 antag: 10

Results for O=C(NC12CC3CC(CC(C3)C1)C2)c1ccc(-c2ccc(Cl)cc2)o1 ?
TROY NFkB inh: 54*; EWS-Fli inh: -71; PAX8 inh HTS: -99; TWEAK Fn14 block: 36; LGR2 antag: -46

Results for O=C1C(=O)N(CCN2CCOCC2)C(c2ccccn2)/C1=C(/O)c1ccccc1 (stereo unspecified) ?
TROY NFkB inh: 1; TWEAK Fn14 block: 63*

Results for Cc1cccc(NC2=C(NCCO)C(=O)c3ccccc3C2=O)c1 ?
TROY NFkB inh: 11; EWS-Fli inh: -11; PAX8 inh HTS: 25; TWEAK Fn14 block: 24; LGR2 antag: -67

Results for C[C@H](CO)N1C[C@H](C)[C@H](CN(C)C(=O)Nc2cccc3ccccc23)OCCCC[C@H](C)Oc2ccc(N(C)C)cc2C1=O ?
EWS-Fli inh: 67*; PAX8 inh HTS: -18; LGR2 antag: 15

How did COc1cc(/C=C2/C(C)=C(C#N)c3nc(N)c(C#N)c(C)c32)ccc1OCC(=O)O do in these assays?
EWS-Fli inh: 7; PAX8 inh HTS: -11; LGR2 antag: 1

Results for CN1[C@H](CO)[C@@H]2c3ccccc3N(C(=O)Nc3ccccc3F)C[C@@H]21 ?
EWS-Fli inh: -41; PAX8 inh HTS: -70; LGR2 antag: -10

What do the screens show for `CC(C)(Oc1ccc(Cl)cc1)C(=O)Nc1ccc2oc(=O)ccc2c1`?
TROY NFkB inh: -5; EWS-Fli inh: 6; PAX8 inh HTS: 0; TWEAK Fn14 block: 3; LGR2 antag: 2

What do the screens show for `O=c1c(O)c(-c2ccc(O)c(O)c2)oc2cc(O)ccc12`?
TROY NFkB inh: 21; EWS-Fli inh: 13; TWEAK Fn14 block: 56*; LGR2 antag: -11

Results for Cc1cc(-c2csc(Nc3ccccn3)n2)ccc1F ?
TROY NFkB inh: -10; EWS-Fli inh: -43; PAX8 inh HTS: -214; TWEAK Fn14 block: 51*; LGR2 antag: -43

What do the screens show for `CCCCNC(=O)CO/N=C(\C)c1cc2ccccc2o1`?
TROY NFkB inh: -15; TWEAK Fn14 block: -29; LGR2 antag: -13

What do the screens show for `COc1ccccc1Nc1ccc2nonc2c1[N+](=O)[O-]`?
TROY NFkB inh: -25; EWS-Fli inh: -2; PAX8 inh HTS: 6; TWEAK Fn14 block: 89*; LGR2 antag: 1

What do the screens show for `COc1ccc(C2CC(O)(c3ccccc3)Oc3cc(OC)c(OC)c(OC)c32)cc1` (stereo unspecified)?
TROY NFkB inh: -3; EWS-Fli inh: 3; PAX8 inh HTS: 22; TWEAK Fn14 block: 5; LGR2 antag: 8

How did COc1ccc(N=Nc2ccc(O)c3ncccc23)cc1 do in these assays?
TROY NFkB inh: -9; EWS-Fli inh: 15; PAX8 inh HTS: 49; TWEAK Fn14 block: -48; LGR2 antag: -13

Results for N#C[C@H]1[C@H](c2ccc(C#CC3CCCCC3)cc2)[C@@H](CO)N1S(=O)(=O)c1ccccc1 ?
EWS-Fli inh: 9; PAX8 inh HTS: 68*; LGR2 antag: 23

How did CCC(=O)Nc1ccccc1-c1nnn(CC(=O)N2c3ccccc3CC2C)n1 (stereo unspecified) do in these assays?
TROY NFkB inh: 5; TWEAK Fn14 block: 0; LGR2 antag: 19

How did C[C@H](O)C#Cc1ccc2c(c1)O[C@@H](CN(C)C(=O)c1ccccc1)[C@@H](C)CN([C@H](C)CO)S2(=O)=O do in these assays?
EWS-Fli inh: -8; LGR2 antag: 0

What do the screens show for `Cn1c(=O)[nH]c(=O)c2c1nc(Br)n2Cc1cccc(Br)c1`?
TROY NFkB inh: 19; EWS-Fli inh: 56*; PAX8 inh HTS: 73*; TWEAK Fn14 block: 14; LGR2 antag: -5

Results for O=C(c1cc(-c2ccc(Br)cc2)on1)N1CCOCC1 ?
TROY NFkB inh: -2; EWS-Fli inh: -1; PAX8 inh HTS: -71; TWEAK Fn14 block: 55*; LGR2 antag: -4

What do the screens show for `Cc1cccc2cc(C#N)c(N3CCOCC3)nc12`?
TROY NFkB inh: -18; EWS-Fli inh: 7; PAX8 inh HTS: -11; TWEAK Fn14 block: 54*

How did CC(=O)Nc1ccccc1C(=O)C(=O)Nc1cccc(C(=O)N2CC(C)CC(C)C2)c1 (stereo unspecified) do in these assays?
TROY NFkB inh: 14; EWS-Fli inh: 7; PAX8 inh HTS: 15; TWEAK Fn14 block: 78*; LGR2 antag: 12

What do the screens show for `CC(=O)CC1c2cc(F)ccc2C=C(c2ccsc2)N1c1ccc(C#Cc2cncn2C)cc1` (stereo unspecified)?
TROY NFkB inh: -3; EWS-Fli inh: 14; PAX8 inh HTS: 30; TWEAK Fn14 block: 14; LGR2 antag: 17

What do the screens show for `O=C(Nc1ccc(Cl)cc1)Nc1nnc(CSCc2ccccc2)s1`?
TROY NFkB inh: -7; TWEAK Fn14 block: 25; LGR2 antag: 4

How did C[C@@H]1CN([C@@H](C)CO)C(=O)Cc2cc(NC(=O)Nc3ccc(C(F)(F)F)cc3)ccc2O[C@@H]1CN(C)S(=O)(=O)c1ccc(F)cc1 do in these assays?
EWS-Fli inh: 0; PAX8 inh HTS: 29; LGR2 antag: 14

What do the screens show for `O=C(C[C@H]1C[C@@H]2c3cc(NC(=O)Nc4ccc(C(F)(F)F)cc4)ccc3O[C@@H]2[C@@H](CO)O1)NCc1ccc(Cl)cc1`?
EWS-Fli inh: 21; PAX8 inh HTS: 89*; LGR2 antag: 4

What do the screens show for `CN1CCN(C(=O)C[C@@H]2CC[C@H]3[C@H](COc4ccc(NC(=O)C5CC5)cc4C(=O)N3C)O2)CC1`?
EWS-Fli inh: -9; PAX8 inh HTS: -23; LGR2 antag: 4

What do the screens show for `Cc1cccc(Nc2nc(N)c([N+](=O)[O-])c(N3CC(C)OC(C)C3)n2)c1` (stereo unspecified)?
TROY NFkB inh: 31; EWS-Fli inh: 8; PAX8 inh HTS: 11; TWEAK Fn14 block: 2; LGR2 antag: -1

How did CCOC(=O)c1sc(NC(=O)c2ccc(S(=O)(=O)N3CCOCC3)cc2)nc1-c1ccccc1 do in these assays?
TROY NFkB inh: 33; EWS-Fli inh: 8; PAX8 inh HTS: 1; TWEAK Fn14 block: 65*; LGR2 antag: 0

Results for CCC(=O)N1[C@@H](CO)[C@H](c2ccccc2)C12CN(C(=O)c1cnccn1)C2 ?
LGR2 antag: -2
